From PubChem BioAssay AID1259415 (National Center for Advancing Translational Sciences (NCATS), 2018)
Values joined by “and” are separate entries in the source; they are usually repeats but may differ in a detail not shown here. Equal values may be shown once. The campaign covered roughly 410,000 compounds. About 18,000 (4.4%) were called active. About 7% were inconclusive and are not listed. No stated cut-off is given here; in the data, active means activity change below about -60%; inconclusive means no clear call, values can overlap the other calls; inactive means above about -39%. What follows is part of a selection rich in actives, with near analogues and random picks from the rest.

assay: qHTS Assay for inhibitors of the human cytomegalovirus (HCMV); conditions: HFF cells, HCMV-luciferase reporter, 72 h; at 57.5 µM; active compounds read low
Summary of the method: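 Compounds were evaluated in HFFs infected with an HCMV luciferase reporter virus (MOI 1 PFU/cell). Luciferase in lysates collected 72 h post infection served as the replication measure.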
On the % scale 0 is the no-effect control and ±100 the full control effect.

SMILES | activity change, negative = inhibition
O=C(NCCc1ccccc1)c1ccc2c(c1)N(Cc1ccccc1)C(=O)c1ccccc1S2(=O)=O | 3.01% (inactive)
O=C(Nc1ccc2nc(SCCOc3ccccc3Cl)sc2c1)c1ccco1 | -70% (active)
Nc1ncc(S(=O)(=O)Nc2ccc(OC(F)(F)F)cc2)cn1 | 4.7% (inactive)
Cc1cccc(OCC(=O)Nc2ccc(C(=O)O)cc2NC(=O)COc2cccc(C)c2)c1 | -3.05% (inactive)
CC1Oc2ccccc2N(Cc2cccnc2)C1=O (stereo unspecified) | 49.3% (inactive)
CCOC(=O)c1c(NC(C)=O)c2c3c(sc2n1Cc1c(C)cc(C)cc1C)CCCC3 | -73.8% (active)
COc1ccc(NC(=O)CCN2CCN(CCO)CC2)cc1 | 0.59% (inactive)
CCCCOCCCNC(=O)C[C@@H]1C[C@@]2(C(=O)OCC)CCCC=C2N(CCC2=CCCCC2)C1=O | 22.8% (inactive)
CCOC(=O)c1c(C2CC2)csc1NC(=O)CSCc1c(C)noc1C | 42.9% (inactive)
COc1cccc(N2CCN(C(=O)CCCCCn3c(=O)[nH]c4ccccc4c3=O)CC2)c1 | -7.41% (inactive)
Brc1ccc(-c2n(-c3ccccn3)c3ccccc3[n+]2-c2ccccn2)cc1 | -11.9% (inactive)
COc1ccccc1CNS(=O)(=O)c1ccc2c(c1)NC(=O)CS2 | -16.2% (inactive)
COC(=O)c1[nH]c2cccc(C)c2c1NC(=O)CN1CCCc2ccccc21 | 52.8% (inactive)
O=C(Nc1cccc(Cl)c1N1CCOCC1)c1cccnc1 | -21.6% (inactive)
C=CCSC1=C(C#N)C(c2cc(Br)c(O)c(OC)c2)CC(=O)N1 (stereo unspecified) | -10.5% (inactive)
Cc1cccc(C(=O)NCCc2nc3ccccc3n2Cc2ccccc2Cl)c1 | 3.18% (inactive)
Cc1ccc(N(CC(=O)NC2CCCCC2)C(=O)CCCC(=O)Nc2ccccn2)c(C)c1 | 0.377% (inactive)
CCOC(=O)c1cc(C(=O)Nc2ccc(S(=O)(=O)Nc3ccc(OC)cc3)cc2)nn1C | 2.74% (inactive)
COc1ccccc1OCC(=O)Nc1nnc2n1CCS2 | 1.36% (inactive)

SMILES | activity change, negative = inhibition
COc1cc(NC(=O)c2cc([N+](=O)[O-])ccc2Br)ccc1NC(=O)c1ccco1 | -60.9% (active)
COc1cc(C(=O)N2CCN(C(=O)COc3cccc(C)c3)CC2)cc(OC)c1OC | 28.1% (inactive)
O=C(CNC(=O)COc1ccccc1)NCCc1ccccn1 | 31.2% (inactive)
CC(C)Nc1nnc(SCC(=O)/C=C2\N(C)c3ccccc3C2(C)C)s1 | -65.1% (active)
COc1cccc(/C=N/Nc2cc(C)nc(-c3ccccc3O)n2)c1O | -95.8% (active)
Cc1cc(=O)c2cc(C(=O)Nc3cccc(C)c3C)ccc2[nH]1 | -7.29% (inactive)
CC(C)C(OC(=O)c1cccs1)C(=O)NC1CCCCC1 (stereo unspecified) | 55.6% (inactive)
CC1(C)C(=O)CCC2(C)C1=CCC1C2C(=O)CC2(C)C1CCC2(O)C(=O)CO (stereo unspecified) | -4.43% (inactive)
COC(=O)c1ccccc1NC(=O)Cn1c(=O)n(-c2cccc(C(F)(F)F)c2)c(=O)c2c(C)c(C)sc21 | -21.9% (inactive)
NC1(C#Cc2ccc(F)c(-c3noc4ccccc34)c2)CCCCC1 | -18.5% (inactive)
Cc1ccc(C(=O)Nc2nc(N)n(-c3ccccc3)n2)cc1 | 68.4% (inactive)
O=C(NCc1ccco1)/C(=C\c1cccc([N+](=O)[O-])c1)NC(=O)c1ccco1 | -72% (active)
COC(=O)c1ccccc1NC(=O)c1cncc(Br)c1 | -30.4% (inactive)
O=C(Nc1nc2c(s1)CCCC2)c1ccccc1F | -68.5% (active)
C=CC[n+]1c(-c2ccc(C)cc2)csc1NNC(=O)Nc1ccccc1 | -69.2% (active)
COc1cc(-c2nnn(CC(=O)NCc3ccccc3)n2)cc(OC)c1OC | 5.2% (inactive) and 12.4% (inactive)
Cc1sc2ncn(CC(=O)N3CCN(c4ccc(F)cc4)CC3)c(=O)c2c1S(=O)(=O)N1CCN(c2ncccn2)CC1 | -4.66% (inactive)
COC(=O)[C@@]1(Cc2ccc(F)cc2)[C@H]2c3cc(C(=O)N(C)C)n(CCc4c[nH]c5ccc(OC)cc45)c3C[C@H]2CN1C(=O)c1ccccc1 | -82.3% (active)
COC(=O)c1nn(-c2cccc(Cl)c2)ccc1=O | -24.4% (inactive)

SMILES | activity change, negative = inhibition
CC(=O)Nc1ccc(NC(=O)CCCNC(=O)c2ccc(Cl)cc2)cc1 | -21.3% (inactive)
NC1=NC(=O)C(Cc2cccc(Cl)c2)S1 (stereo unspecified) | 4.67% (inactive)
COc1cc2c(cc1OC)C(/C=C/c1ccco1)=NCC2 | -61.3% (active)
O=C1NC(Cc2ccccc2)c2nc3ccc(Br)cc3c(=O)n2-c2cc3ccccc3cc21 (stereo unspecified) | 17% (inactive)
O=C(COc1cc(Cl)c(Cl)cc1Cl)NC(=O)NC1CCCC1 | 65.3% (inactive)
COc1ccc2cc(CNc3ccc(OC)c(OC)c3)c(=O)n(CC(=O)Nc3ccccc3F)c2c1 | 9.9% (inactive)
COc1ccc(Cn2c(=O)sc3ccccc32)cc1OC | -99.8% (active)
COc1ccc(C(C#N)=C2C=CC(=NO)c3ccccc32)cc1 | -90.8% (active)
COc1ccc(-c2cn3nc(N4CCCC(C(=O)NCCCOC(C)C)C4)sc3n2)cc1 (stereo unspecified) | 0% (inactive)
COc1ccc(SCc2cc(=O)c3ccc(C)c(C)c3[nH]2)cc1 | -8.87% (inactive)
CC(C)(C)c1ccc(C(=O)NCC(c2ccco2)S(=O)(=O)c2ccc(F)cc2)cc1 (stereo unspecified) | -16.6% (inactive)
S=c1[nH]nc(CSCc2ccc(Cl)cc2Cl)n1-c1ccccc1 | -18.3% (inactive)
Cn1ccc(=Nc2ccc(NC(=O)c3ccc(N=c4ccn(C)c5ccc([N+](=O)[O-])cc45)cc3)cc2)cc1 | -96.1% (active)
Cc1cn(C2C=CC(CO)O2)c(=O)[nH]c1=O (stereo unspecified) | -30.1% (inactive)
COc1ccc(CNC(=O)Cc2coc3ccc(C(C)C)cc23)cc1 | -6.28% (inactive)
CC(=O)c1ccccc1NC(=O)COC(=O)C1COc2ccccc2O1 (stereo unspecified) | -15% (inactive)
CCc1nn(CC(=O)Nc2cccc(C)c2C)c(=O)c2cc3sccc3n12 | -1.56% (inactive)
C=C1C(=O)[C@]23C[C@H]1CCC2[C@@]1(C)C(C[C@@H]3O)[C@](C)(C(=O)O)CC[C@@H]1O (stereo partly specified) | -81.2% (active)
